In the library only some 4.1% were active in any assay of this set; here they are far more common.
Shn3 3UTR inh: reduces Shn3 3'UTR luciferase signal in osteoblasts; inhibition, % at 12.5 µM; AID 588674; Clone20 osteoblast Shn3 3'UTR firefly luciferase, 24 h; 360,000 tested, 0.52% active;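 active = mean inhibition of at least 75% with every replicate also reaching 75%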;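 also: 0% = median of neutral control wells and 100% = pilot-screen positive control compound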
EBV LMP1 NFkB: reduces LMP1-driven NF-kappaB luciferase signal. LMP1-induced NF-kappaB luciferase reporter cells, luminescence. inhibition, % at 12.5 µM. 350,000 tested, 0.69% active; in the data active = inhibition above about 41%;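 also: 0% = neutral control wells and 100% = reference inhibitor control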
TROY signal inh: TROY signaling inhibition. inhibition, % at 10 µM. AID 1347056. Q293 LMP1-TROYcd NF-kB luciferase reporter, 4 h. 360,000 tested, 0.98% active;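 active = compounds whose plate-normalised and pattern-corrected inhibition of the luciferase reporter signal at the single screening dose is 50% or more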
TWEAK-Fn14 inh: inhibitors of TWEAK-Fn14 interaction signaling | inhibition, % at 10 µM | 360,000 tested, 2% active | AID 1159606 | TWEAK-stimulated Fn14 reporter cells, luciferase luminescence, 8 h; in the data active = inhibition above about 50%
Peg3 prom inh: Peg3 promoter activity inhibition. HeLa PEG-Prom luciferase reporter, luminescence, overnight. inhibition, % at 20 µM. 360,000 tested, 1.7% active. AID 588405;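 active = inhibition of at least 50% at 20 µM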
MITF TRPM1 inh: MITF TRPM1 promoter inhibition in SK-MEL-5 cells; 330,000 tested, 0.83% active; inhibition, % at 12.5 µM; AID 488899; SK-MEL-5 TRPM1 promoter luciferase, 24 h;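 active = mean inhibition across replicates of 60% or more, whatever share of single replicates reaches that level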
The depositor's hits bear a star.

Screening CC1CCC(C(C)C)C(OC(=O)COC(=O)c2cccn2C)C1 (centres undefined) returned Shn3 3UTR inh -4, EBV LMP1 NFkB 5, TROY signal inh 5, TWEAK-Fn14 inh 16, Peg3 prom inh 10 and MITF TRPM1 inh 1.
`NC(c1ccccc1)c1csc(NC(=O)Nc2ccccc2Oc2ccccc2)n1` (centres undefined) gave Shn3 3UTR inh -9, TROY signal inh -1, TWEAK-Fn14 inh -1 and Peg3 prom inh 82*.
For C#CCOCCOCCOCCNc1nc(N2CCN(C(=O)CCCCCCCCCCNC(=O)[C@H](CO)n3cc(CCCSC)nn3)CC2)nc(N2CCN(C(=O)CCCCCCCCCCNC(=O)[C@H](CCCCN)n3cc(CCO)nn3)CC2)n1 the results were Shn3 3UTR inh -15, EBV LMP1 NFkB 4, TROY signal inh -5, TWEAK-Fn14 inh -10, Peg3 prom inh 15 and MITF TRPM1 inh 7.
For O=C1c2ccc(Cl)cc2S(=O)(=O)c2cccc(C(=O)N3CCN(c4ccc(Cl)cn4)CC3)c21 the results were Shn3 3UTR inh -3, EBV LMP1 NFkB 4, TROY signal inh 11, TWEAK-Fn14 inh -24, Peg3 prom inh 7 and MITF TRPM1 inh -6.
O=C(/C=C/c1cccs1)c1ccc(N2CCOCC2)cc1 was read as Shn3 3UTR inh -16, EBV LMP1 NFkB 9, TROY signal inh 75*, TWEAK-Fn14 inh 89*, Peg3 prom inh -3 and MITF TRPM1 inh -22.
Screening COCCC(=O)N1CCC(Oc2ccc(C(=O)N3CCC(N(C)C)C3)cc2)CC1 (centres undefined) returned Shn3 3UTR inh -19, EBV LMP1 NFkB 0, TROY signal inh 14, TWEAK-Fn14 inh -8, Peg3 prom inh -19 and MITF TRPM1 inh 0.
For COc1cc(CC(=O)N(c2ccccc2)c2nc(C)cs2)cc(OC)c1OC the results were Shn3 3UTR inh 3, EBV LMP1 NFkB 52*, TROY signal inh 11, TWEAK-Fn14 inh -16, Peg3 prom inh -9 and MITF TRPM1 inh 12.
CCn1c2ccccc2c2cc(NC(=O)c3ccc(=O)oc3)ccc21 was read as Shn3 3UTR inh -5, TROY signal inh -20, TWEAK-Fn14 inh -8 and Peg3 prom inh 12.
COc1ccccc1C(=O)N/C(=C/c1ccc(Br)cc1)C(=O)N1CCOCC1 was read as Shn3 3UTR inh 2, EBV LMP1 NFkB 6, TROY signal inh 7, TWEAK-Fn14 inh -7 and Peg3 prom inh 4.
For N#C/C(=C\c1cccs1)C(=O)Nc1nccs1 the results were Shn3 3UTR inh -99, EBV LMP1 NFkB -23, TROY signal inh 2, TWEAK-Fn14 inh 53*, Peg3 prom inh -313 and MITF TRPM1 inh -94.
Screening Cc1nc(Nc2ccccc2)sc1-c1ccccc1 returned Shn3 3UTR inh -53, EBV LMP1 NFkB -32, TROY signal inh -16, TWEAK-Fn14 inh 39, Peg3 prom inh -227 and MITF TRPM1 inh -56.
For CCOC(=O)C1=C(CSc2nc3ccccc3s2)NC(=O)NC1c1ccc(OC)cc1 (centres undefined) the results were Shn3 3UTR inh 67, EBV LMP1 NFkB 31, TROY signal inh 16, TWEAK-Fn14 inh 17, Peg3 prom inh 64* and MITF TRPM1 inh 5.
`Cc1cc(C(=O)CN2C(=O)C3CC=CCC3C2=O)c(C)n1-c1ccccc1` (centres undefined) gave Shn3 3UTR inh -110, EBV LMP1 NFkB -8, TROY signal inh -15, TWEAK-Fn14 inh 56*, Peg3 prom inh -228 and MITF TRPM1 inh -37.
For Cc1nn(-c2ccccc2)c(Cl)c1/C=N/NC(=O)c1[nH]ncc1Br the results were Shn3 3UTR inh -22, EBV LMP1 NFkB -11, TROY signal inh 28, TWEAK-Fn14 inh 53*, Peg3 prom inh -122 and MITF TRPM1 inh -135.
`CC(C)c1ccc(OCc2cccc(C(=O)N/N=C/c3cccnc3)c2)cc1` gave Shn3 3UTR inh 20, EBV LMP1 NFkB 63*, TROY signal inh -7, TWEAK-Fn14 inh -13, Peg3 prom inh -138 and MITF TRPM1 inh 2.
For CN(C(=O)c1ccc(S(=O)(=O)c2cccc(Cl)c2)c([N+](=O)[O-])c1)C1CCCCC1 the results were Shn3 3UTR inh 56, EBV LMP1 NFkB 6, TROY signal inh 56*, TWEAK-Fn14 inh 92*, Peg3 prom inh 39 and MITF TRPM1 inh 53.
`N#Cc1c(N)n(C2OC(CO)C(O)C2O)c2ncnc(N)c12` (centres undefined) gave Shn3 3UTR inh 65, EBV LMP1 NFkB 66*, TROY signal inh 62*, TWEAK-Fn14 inh 101*, Peg3 prom inh 96* and MITF TRPM1 inh 71*.
CC(C)CN1C(=O)c2ccccc2C1c1nnnn1-c1ccc2c(c1)OCCO2 (centres undefined) was read as TROY signal inh 10 and TWEAK-Fn14 inh 8.
Cc1cccc(NC(=O)c2sc(C)nc2C)c1 was read as Shn3 3UTR inh -39, EBV LMP1 NFkB -10, TROY signal inh -44, TWEAK-Fn14 inh -22, Peg3 prom inh -111 and MITF TRPM1 inh -30.
`COc1cc(OC)c2c(-c3ccccc3)cc(=O)oc2c1C(CCN1CCCC1)c1ccc2c(c1)OCO2` (centres undefined) gave Shn3 3UTR inh -15, EBV LMP1 NFkB -8, TROY signal inh -5, TWEAK-Fn14 inh -24, Peg3 prom inh 91* and MITF TRPM1 inh 35.
For CN(c1ccc(OCC(=O)Nc2nc(-c3ccccc3)cs2)cc1)S(=O)(=O)c1ccc(F)cc1 the results were Shn3 3UTR inh 31, EBV LMP1 NFkB 19, TROY signal inh 18, TWEAK-Fn14 inh 55*, Peg3 prom inh -7 and MITF TRPM1 inh -6.
O=C(/C=C/c1ccc(Br)cc1)NCCCn1ccnc1 was read as Shn3 3UTR inh 7, EBV LMP1 NFkB -23, TROY signal inh -1, TWEAK-Fn14 inh -7, Peg3 prom inh -18 and MITF TRPM1 inh 0.
`CC(C)CN(C(=O)COc1ccc2ccc(=O)oc2c1)C1CCS(=O)(=O)C1` (centres undefined) gave Shn3 3UTR inh 2, EBV LMP1 NFkB 4, TROY signal inh -12, TWEAK-Fn14 inh 61*, Peg3 prom inh 7 and MITF TRPM1 inh -2.
CCOC(=O)c1[nH]c2ccc(F)cc2c1NC(=O)CN1CCN(C/C=C/c2ccccc2)CC1 was read as Shn3 3UTR inh 30, EBV LMP1 NFkB 8, TROY signal inh 12, TWEAK-Fn14 inh 14, Peg3 prom inh 65* and MITF TRPM1 inh 47.
CCc1ccccc1OCC(=O)Nc1nc(-c2cccnc2)cs1 was read as Shn3 3UTR inh 39, EBV LMP1 NFkB 10, TROY signal inh 61*, TWEAK-Fn14 inh -39, Peg3 prom inh 31 and MITF TRPM1 inh 14.
COc1ccc([N+](=O)[O-])cc1NC(=S)NC(NC(=O)C(c1ccccc1)c1ccccc1)C(Cl)(Cl)Cl (centres undefined) was read as Shn3 3UTR inh 45, EBV LMP1 NFkB 37, TROY signal inh 24, TWEAK-Fn14 inh 63*, Peg3 prom inh 50* and MITF TRPM1 inh 19.

High-throughput results (PubChem BioAssay)
